{"source": "PubChem BioAssay AID485314", "about": "(National Center for Advancing Translational Sciences (NCATS), 2010)", "note": "In all, about 340,000 compounds went through this assay and about 4,500 (1.3%) were called active. About 5% were inconclusive and are not listed. Calls follow the shape of the dose curve; as a rule, active = well fitted inhibition curve with a large enough effect; inconclusive = small, poorly fitted or top-dose-only effect, or another doubt; inactive = no such curve, though single readings can be large or run the other way. Shown is part of a subset that was picked to be rich in actives. A call without a number means that no potency is given here. Potency is read from the fitted curve at half-maximal effect.", "data": [{"biological_target": "DNA polymerase beta (Homo sapiens) (UniProt P06746)", "test": "qHTS Assay for Inhibitors of DNA Polymerase Beta", "conditions": "Pol beta primer extension/strand displacement, fluorescence kinetic; series mostly up to 114 µM", "outline": "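Kinetic readout of DNA synthesis with strand displacement by Pol beta. Compound and 10 nM enzyme sit 15 min at room temperature; 50 nM substrate starts the reaction, read immediately and at 10 min.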", "values": [{"molecule": "Cc1cccc(N2CCN(C(=O)c3cccc(S(=O)(=O)N4CCc5ccccc5C4)c3)CC2C)c1", "note": "(stereo not given)", "Potency": "inactive"}, {"molecule": "COc1ccc(NC(=O)CSc2nc(NS(=O)(=O)c3ccc(C)cc3)cc(=O)[nH]2)cc1", "Potency": "17.8 µM (active)"}, {"molecule": "O=C(NCCSc1ccccc1)c1ccco1", "Potency": "inactive"}, {"molecule": "COc1cccc(NC(=O)C(=O)NCC(c2ccc3c(c2)OCO3)N2CCN(C)CC2)c1", "note": "(stereo not given)", "Potency": "inactive"}, {"molecule": "COc1ccc(S(=O)(=O)/N=C2\\C=C(NS(=O)(=O)c3ccccc3)C(=O)c3ccccc32)cc1", "Potency": "79.4 µM (active)"}, {"molecule": "Cn1c(=O)oc2cc(S(=O)(=O)CCC(=O)NCCc3ccc(Cl)cc3)ccc21", "Potency": "inactive"}, {"molecule": "CCC(Sc1nnc(-c2ccc(OC)cc2)c(-c2ccc(OC)cc2)n1)C(=O)NC1CCCCC1", "note": "(stereo not given)", "Potency": "inactive"}, {"molecule": "Cn1ccc2cc(S(=O)(=O)N3CCCC(C(=O)NCc4ccccc4F)C3)ccc21", "note": "(stereo not given)", "Potency": "inactive"}, {"molecule": "Cc1ccc(OCC(=O)NCCCNC(=O)c2ccco2)cc1C", "Potency": "inactive"}, {"molecule": "O=C(CNS(=O)(=O)c1cccs1)N1CCN(c2ccccc2Cl)CC1", "Potency": "inactive"}, {"molecule": "COc1ccc(/C=C/c2nc(C#N)c(NCc3ccc(F)cc3)o2)cc1OC", "Potency": "inactive"}, {"molecule": "Nc1nnnn1CC(=O)N/N=C/c1ccc(-c2cccc(Cl)c2)o1", "Potency": "inactive"}, {"molecule": "Cc1cc(C)n2nc(SCC(=O)NC(=O)NCc3ccco3)nc2n1", "Potency": "inactive"}, {"molecule": "CC1=C(C)C(=O)OC(C(C)C2CCC3C4CC=C5CC(OC6OC(COC7OC(CO)C(O)C(O)C7O)C(O)C(O)C6O)CC(O)C5(C)C4CCC23C)C1", "note": "(stereo not given)", "Potency": "inactive"}, {"molecule": "COc1cccc(CNC(=O)Cc2csc3nc(-c4ccccc4)cn23)c1", "Potency": "inactive"}, {"molecule": "O=C(c1cc2c(s1)CCC2)N1CCN(c2ccccc2)CC1", "Potency": "17.8 µM (active)"}, {"molecule": "CC(C)(C)OC(=O)NNc1c2ccccc2nc2ccccc12", "Potency": "inactive"}, {"molecule": "O=C(CN1CCN(S(=O)(=O)/C=C/c2ccccc2)CC1)NC(=O)NCc1ccco1", "Potency": "25.1 µM (active)"}, {"molecule": "CCc1nnc(NC(=O)c2sc3nc(C)cc(COC)c3c2N)s1", "Potency": "inactive"}, {"molecule": "CCOc1ccc(NC(=O)C/C(C)=N/NC(=O)Cc2cccs2)cc1", "Potency": "inactive"}, {"molecule": "COc1cc(OC)cc(C(=O)Nc2cc3nn(-c4ccccc4)nc3cc2Cl)c1", "Potency": "inactive"}, {"molecule": "Cc1cc(C)c2nc(-c3ccco3)cc(C(=O)O)c2c1", "Potency": "7.08 µM (active)"}, {"molecule": "Cc1c(C)n(Cc2ccc(Cl)cc2)c2ccc(C(=O)N3CCN(c4ccccc4F)CC3)cc12", "Potency": "inactive"}, {"molecule": "CCOc1cccc(NC(=O)CSc2ncc(-c3ccc(Cl)cc3)[nH]2)c1", "Potency": "inactive"}, {"molecule": "O=C(Cc1ccc([N+](=O)[O-])cc1)N/N=C/c1ccco1", "Potency": "inactive"}, {"molecule": "CCCCc1nn2c(=O)cc(COC(=O)c3cccc(NC(=O)COc4ccccc4)c3)nc2s1", "Potency": "inactive"}, {"molecule": "COc1cc2ccccc2cc1C(=O)Nc1cccc(-c2nc3ccccc3o2)c1", "Potency": "inactive"}, {"molecule": "C=CC1C(OC2OC(CO)C(O)C(O)C2O)OC=C(C(=O)OC)C1CC1CC(=O)CC(CC(=O)CCc2ccc(O)cc2)O1", "note": "(stereo not given)", "Potency": "inactive"}, {"molecule": "CCOc1ccc(NC(=O)C2CCN(C(=O)N3CCOc4ccccc43)CC2)cc1", "Potency": "inactive"}, {"molecule": "Cc1cc(/C=C2/SC(=O)N(CC(=O)N3CCCC3)C2=O)c(C)n1C", "Potency": "inactive"}, {"molecule": "COc1cc(C(=O)N2CCN(c3ccc(Nc4ccc(C)cc4)nn3)CC2)cc(OC)c1OC", "Potency": "inactive"}, {"molecule": "CC(=O)Nc1cccc(NC(=O)CSc2nccn2Cc2ccc3c(c2)OCO3)c1", "Potency": "inactive"}, {"molecule": "O=C(Cc1cccs1)Nc1nnc(SCc2ccc(F)cc2)s1", "Potency": "inactive"}, {"molecule": "CCOC(=O)c1c(C)[nH]c(CCC(=O)NCCCN2CCN(c3cccc(Cl)c3)CC2)c1C", "Potency": "inactive"}, {"molecule": "COc1ccc(CNC(=O)c2ccc(NC(=O)N3CC4CCCN4c4ccccc43)cc2)cc1", "note": "(stereo not given)", "Potency": "inactive"}, {"molecule": "COc1ccc(/C=C/C(=O)c2cc(Br)ccc(=O)c2O)cc1", "Potency": "50.1 µM (active)"}, {"molecule": "Cc1ccc(C(=O)Oc2coc(CSc3nnc(NC(=O)c4cccs4)s3)cc2=O)cc1C", "Potency": "20 µM (active)"}, {"molecule": "COc1ccc(OC)c2sc(N3CCN(C(=O)C4COc5ccccc5O4)CC3)nc12", "note": "(stereo not given)", "Potency": "inactive"}, {"molecule": "CC(=O)Nc1ccc(NC(=O)COc2ccc(-c3ccccc3)cc2)cc1", "Potency": "inactive"}, {"molecule": "CCC(=O)N1CCc2cc(S(=O)(=O)NC(C(=O)Nc3ccc(C(C)=O)cc3)C(C)C)ccc21", "note": "(stereo not given)", "Potency": "inactive"}, {"molecule": "O=C1NN(c2ccccc2)C(=O)/C1=C/c1ccc(-c2cccc(C(=O)O)c2)o1", "Potency": "35.5 µM (active)"}, {"molecule": "COc1cccc(CNC(=O)CCC(=O)N2CC3CCCN3c3ccccc32)c1", "note": "(stereo not given)", "Potency": "inactive"}, {"molecule": "O=c1[nH]n2c(-c3ccccc3)nc(O)c2c2ccccc12", "Potency": "inactive"}, {"molecule": "COc1ccccc1N1CC(C(=O)Nc2nnc(SCC(=O)NCC3CCCO3)s2)CC1=O", "note": "(stereo not given)", "Potency": "inactive"}, {"molecule": "COc1ccc(C(=O)/C=C/c2cccnc2)c(OC)c1", "Potency": "inactive"}, {"molecule": "Cc1ccc(Nc2c(-c3ccc(C)cc3)nc3cnccn23)cc1", "Potency": "inactive"}, {"molecule": "Cc1ccc(OCC(=O)Nc2ccc(Cl)c(-c3nc4ccccc4[nH]3)c2)cc1C", "Potency": "inactive"}, {"molecule": "CC(/C=C/C1(O)C(C)CC(=O)CC1(C)C)OC1OC(CO)C(O)C(O)C1O", "note": "(stereo not given)", "Potency": "28.2 µM (active)"}, {"molecule": "CCc1cccc(NC(=O)CN(C)S(=O)(=O)c2ccc3[nH]c4c(c3c2)CCCC4)c1", "Potency": "inactive"}, {"molecule": "COc1ccccc1N1CC(C(=O)Nc2ccc(S(=O)(=O)N3CCOCC3)cc2)CC1=O", "note": "(stereo not given)", "Potency": "79.4 µM (active)"}]}]}
